We go through 33 compounds from ChEMBL document CHEMBL1961873, “Compounds: GSK PKIS; Assays: Nanosyn kinase panel” (2012).
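Also: each value is an averaged inhibition figure for MET, taken as the mean across measurements.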

In this experiment the target is Hepatocyte growth factor receptor (Homo sapiens) (UniProt P08581). Conditions: at 1 µM.
Sequence of Hepatocyte growth factor receptor (Homo sapiens) (P08581 whole entry): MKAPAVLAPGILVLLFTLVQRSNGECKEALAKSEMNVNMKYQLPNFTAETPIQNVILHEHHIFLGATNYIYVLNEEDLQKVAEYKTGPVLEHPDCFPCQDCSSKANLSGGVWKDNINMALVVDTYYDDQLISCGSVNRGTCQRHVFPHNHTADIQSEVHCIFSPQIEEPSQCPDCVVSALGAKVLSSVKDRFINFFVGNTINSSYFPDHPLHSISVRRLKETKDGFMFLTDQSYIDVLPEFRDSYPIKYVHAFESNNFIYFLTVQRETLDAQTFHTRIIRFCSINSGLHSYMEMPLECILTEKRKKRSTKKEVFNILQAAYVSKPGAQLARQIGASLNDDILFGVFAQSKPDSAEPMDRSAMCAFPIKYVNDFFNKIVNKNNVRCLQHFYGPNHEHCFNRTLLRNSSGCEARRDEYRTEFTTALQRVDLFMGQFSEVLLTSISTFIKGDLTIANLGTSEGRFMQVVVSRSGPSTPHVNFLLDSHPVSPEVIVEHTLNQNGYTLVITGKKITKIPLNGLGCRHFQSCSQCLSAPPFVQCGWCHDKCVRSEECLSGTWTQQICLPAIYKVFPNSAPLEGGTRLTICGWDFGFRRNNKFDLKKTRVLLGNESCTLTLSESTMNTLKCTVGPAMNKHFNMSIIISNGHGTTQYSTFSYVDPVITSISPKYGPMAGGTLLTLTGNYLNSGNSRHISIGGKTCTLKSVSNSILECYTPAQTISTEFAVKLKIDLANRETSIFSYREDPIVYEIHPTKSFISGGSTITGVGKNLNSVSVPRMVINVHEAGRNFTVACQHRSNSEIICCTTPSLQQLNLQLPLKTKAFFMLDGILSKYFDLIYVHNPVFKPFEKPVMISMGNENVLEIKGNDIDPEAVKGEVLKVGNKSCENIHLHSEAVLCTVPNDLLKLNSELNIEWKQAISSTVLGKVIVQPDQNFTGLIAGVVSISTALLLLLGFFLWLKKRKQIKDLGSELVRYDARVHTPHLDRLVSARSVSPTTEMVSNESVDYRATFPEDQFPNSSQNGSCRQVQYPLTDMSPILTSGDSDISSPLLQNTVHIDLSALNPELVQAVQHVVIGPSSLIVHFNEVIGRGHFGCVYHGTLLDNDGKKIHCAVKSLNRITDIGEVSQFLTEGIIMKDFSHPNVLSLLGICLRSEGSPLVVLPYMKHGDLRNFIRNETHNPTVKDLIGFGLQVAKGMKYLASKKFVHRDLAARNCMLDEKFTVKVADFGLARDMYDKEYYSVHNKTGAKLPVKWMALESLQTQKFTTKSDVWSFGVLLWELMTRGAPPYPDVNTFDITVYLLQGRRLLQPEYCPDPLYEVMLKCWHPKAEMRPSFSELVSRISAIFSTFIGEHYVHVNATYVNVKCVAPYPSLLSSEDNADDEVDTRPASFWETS
Broadly, the inhibition is the relative decrease from the control value, in per cent. For the compound `CCn1cc(-c2ccnc3[nH]ccc23)c(-c2cccc(NC(=O)Nc3ccc(OCc4ccccc4)cc3)c2)n1`, the inhibition came to 46.4%.

With `Cc1cccc(Nc2ncc(-c3ccccc3)o2)c1`, the inhibition was 2.78%. Next, `Nc1nc(-c2ccc(F)cc2)c(-c2ccc3ncccc3n2)s1`: 10.1%. Next, `FC(F)(F)c1cccc(-c2nn3ncccc3c2-c2ccnc(Nc3ccc4c(c3)OCCO4)n2)c1`: 5.36%; `CNC(=O)c1cncc(/C=C/c2ccccc2Cl)c1`: 4.48%.

As to `O=C(O[C@H]1CN[C@H](C#Cc2cc3ncnc(Nc4ccc(Cc5ccccc5)cc4)c3s2)C1)N1CCOCC1`, the inhibition stood at 4.56%. As for `COc1ccc(-c2nn3ncccc3c2-c2ccnc(Nc3ccc4c(c3)OCCO4)n2)cc1`, the inhibition was determined as 8.57%. For `CCNC(=O)O[C@H]1CN[C@H](C#Cc2cc3ncnc(Nc4ccc(OCc5cccc(F)c5)c(Cl)c4)c3s2)C1` the value was 1.15%. For `COc1ccc(-c2oc3ncnc(N)c3c2-c2ccc(NC(=O)Nc3cc(C(F)(F)F)ccc3F)cc2)cc1` the value was 63.2%; for `CCn1c(-c2nonc2N)nc2cnc(Oc3cccc(NC(=O)c4ccc(N(C)C)cc4)c3)cc21`, -4.37%. For `CCn1c(-c2nonc2N)nc2c(C#CC(C)(C)O)nc(OC[C@H](N)c3ccccc3)cc21`, the inhibition amounted to 1.76%. Next, `Fc1ccc(-c2nn3ncccc3c2-c2ccnc(Nc3ccc4c(c3)OCCO4)n2)cc1`: 10.7%; `COc1cccc(-c2c[nH]c3c(N/N=C/c4ccncc4)ncnc23)c1`: 27.3%; `O=C(Nc1n[nH]c2cc(-c3ccc(F)cc3)ccc12)C1CC1`: 0.71%.

Consider `Clc1ccc(-c2nn3ncccc3c2-c2ccnc(Nc3ccccc3)n2)cc1`, for which the inhibition was found to be 4.06%. With `c1ccc(COc2ccc(Nc3ncnc4ccc(-c5ccco5)cc34)cc2)cc1`, the inhibition is 2.85%. Next, `N#Cc1c(NC(=O)c2ccc(F)cc2)sc2c1CCCC2`: 2.01%; `COc1cc(/C=N/Nc2ncnc3[nH]ncc23)ccc1O`: 14.9%; `Nc1nc(-c2cccc(Cl)c2)c(-c2ccc3ncccc3n2)s1`: 7.33%.

`COc1cc2ncn(-c3cc(OCc4ccccc4C(F)(F)F)c(C(=O)N(C)C)s3)c2cc1OC`: the inhibition was -4.49%. As for `COC(=O)Nc1nc2ccc(S(=O)(=O)c3ccc(NC(=O)Nc4cc(C(F)(F)F)ccc4F)cc3)cc2[nH]1`, the inhibition stood at 0.66%. For `COc1ccc(-c2cc3c(N)ncnc3o2)cc1`, the inhibition came to 0.32%. Consider `COc1cc(N2CCN(C(C)C)CC2)ccc1Nc1nc(Nc2ccc(F)cc2C(N)=O)c2cc[nH]c2n1`, for which the inhibition is 0.66%. Take `CC1=C(C(=O)Nc2cc(Cl)c3[nH]ncc3c2)C(c2ccc(C(F)(F)F)cc2)CC(=O)N1` (stereo not drawn): the inhibition amounted to 4.94%.

For the compound `CC(=O)NCc1cccc(C#Cc2cncnc2Nc2ccc(OCc3cccc(F)c3)c(Cl)c2)c1`, the inhibition was found to be 1.83%. As to `CCn1c(-c2nonc2N)nc2c(C#CC(C)(C)O)ncc(OC3CCNCC3)c21`, the inhibition was -3.51%. Regarding `NS(=O)(=O)c1ccc(Nc2ncc(-c3ccccc3)o2)cc1`, the inhibition is -0.71%. Regarding `CCCN(CCS(C)(=O)=O)Cc1ccc(-c2ccc3ncnc(Nc4ccc(OCc5cccc(F)c5)c(Cl)c4)c3c2)o1`, the inhibition came to 5.26%. For `CN1CCC(n2cnc(-c3ccc(F)cc3)c2-c2ccnc(Nc3ccccc3)n2)CC1` the value was 9.59%; for `COc1ccc(CNC(=O)c2ccc(-c3cc(-c4nnc(C)o4)ccc3C)cc2)cc1`, 10.3%; for `COc1cc(Nc2nccc(Nc3ccc4c(C)n[nH]c4c3)n2)cc(OC)c1OC`, 12.3%. For `CN1CCC(n2cnc(-c3ccc(F)cc3)c2-c2ccnc(N)n2)CC1` the value was 0.93%; for `COc1ccc2c(-c3ccnc(Nc4cccc(OC(F)(F)F)c4)n3)cnn2n1`, 15.7%.
